Records with an inconclusive call do not appear. Unmarked numbers belong to inactive results. Active and inactive are the calls of the source. The call rests on the fitted dose curve; in most records, active means well fitted cell-killing curve with a large enough effect in the repeat runs; inconclusive means weak or mixed curves, or effect the other way; inactive means no such curve, though single readings can be large or run the other way.
test: qHTS assay to identify small molecule antagonists of the sonic hedgehog signaling (Shh) pathway - cell viability counter screen (AID 1259367); details: NIH/3T3 Gli1-Luc viability, CellTiter-Fluor, 24 h; series mostly up to 92.4 µM; viability change, negative = cytotoxic: at the top concentration; further: nearly all actives have a fitted effect of over 55% in size
Description: National Center for Advancing Translational Sciences [NCATS]
NIH Chemical Genomics Center [NCGC]
U.S. Environmental Protection Agency [EPA]
National Institutes of Environmental Health Sciences [NIEHS]
National Toxicology Program [NTP]
U.S. Food and Drug Administration [FDA]
The sonic hedgehog (Shh) pathway is essential for normal embryonic development. Dysregulation of the Shh pathway can cause severe developmental defects in organs. Therefore chemicals that interfere with the pathway are potential developmental toxicants. A cell line designated 3T3Gli1-Luc (DMB/OARSA/CFSAN/FDA, Laurel, MD), a NIH/3T3 derived clone containing stably integrated Gli1-Luc reporter is used to detect chemical interference of the Shh pathway, by changes in the expression of the firefly Luc gene under the control of the Gli1 transcriptional response element. This cell line was used to screen Tox21 libraries for identifying and prioritizing the potential developmental toxicants that interfere Shh pathway. Conditioned medium-stimulated mode was used to screen for chemicals inhibiting Shh signaling. The cytotoxicity of the compounds was tested in parallel by measuring the cell viability using CellTiter-Fluor assay system (Promega, Madison, WI) in the same wells.
Tox21 Assay Protocol Summary:
3T3 Gli1-Luc cells were dispensed at 2,000 per well in 5uL of culture medium into white solid bottom 1536-well plates (Greiner Bio-One, Monroe, NC) using a Multidrop Combi (Thermo Scientific, Waltham, MA) dispenser. The assay plates were incubated at 37 C and 5% CO2 for 4hr, and then 23nL of compounds dissolved in DMSO and positive control were transferred using a Pintool station (Wako, San Diego, CA). The compound transfer was followed by the addition of 1ul conditioned medium or assay buffer using two separate tips of Flying Reagent Dispenser (FRD, Aurora Discovery, San Diego, CA). The assay plates were incubated at 37C and 5% CO2 for 24hr. For viability read, after 23hr of compound treatment, 1uL of CellTiter-Fluor reagent (Promega Corporation, Madison, WI) was added to each well of the assay plates using Flying Reagent Dispenser (FRD, Aurora Discovery, San Diego, CA) and incubated the assay plates at 37C for 1hr. The fluorescence signal was quantified using a ViewLux plate reader (Perkin Elmer, Shelton, CT).
On the % scale 0 is the no-effect control and ±100 the full control effect; potency means the concentration at half of the fitted maximal effect.

First: CC(C)(C)C(=O)C(Cl)Cl
Second: CC(C)(C)C(=O)Cl
The “viability change, negative = cytotoxic” value of the first is higher: 5.73% for the first, 4.72% for the second.

Going from `CCCOc1nn(C(=O)NS(=O)(=O)c2ccccc2C(=O)OC)c(=O)n1C` to `CCOC(=O)C(SP(=S)(OC)OC)c1ccccc1` (stereo not given), the “viability change, negative = cytotoxic” value falls from 0.831% to 0.465%.

Compared with `CC(C)(C)c1cc(O)ccc1O`, `CON(C)C(=O)Nc1ccc(Br)cc1` is higher in “viability change, negative = cytotoxic” value: -11.5% for the first, 6.82% for the second.

First: CC1N=C(N)OC1c1ccccc1 (stereo not given)
Second: CC[C@H](N)c1ccccc1
The “viability change, negative = cytotoxic” value of the first is lower: -10.8% for the first, -0.672% for the second.

First: ClCOCCl
Second: Cl/C=C/CCl
The “viability change, negative = cytotoxic” value of the first is higher: 3.33% for the first, -0.533% for the second.

Going from `ClCC1CO1` (stereo not given) to `O=C1CCCCC1Cl` (stereo not given), the “viability change, negative = cytotoxic” value rises from -3.67% to 8.17%.

Going from `O=[N+]([O-])c1cccc(CCl)c1` to `O=P(O)(O)c1ccccc1`, the “viability change, negative = cytotoxic” value rises from -0.686% to 2.68%.

First: CCCCCCCCSC(=O)Oc1cc(Cl)nnc1-c1ccccc1
Second: CCC(=O)OC1(c2ccccc2)CCN(C)CC1
The “viability change, negative = cytotoxic” value of the first is higher: 1.76% for the first, -14.2% for the second.

First: O=C1CC(=O)NC(=O)N1
Second: O=c1[nH]c2ccccc2o1
The “viability change, negative = cytotoxic” value of the first is higher: 6.32% for the first, 1.58% for the second.

First: COC1=CC(=O)O[C@@H](/C=C/c2ccccc2)C1
Second: O=C/C=C/c1ccco1
The “viability change, negative = cytotoxic” value of the first is lower: -6.47% for the first, 2.26% for the second.

Going from `CC(Cl)(Cl)Cl` to `O=C(Cl)C(Cl)Cl`, the “viability change, negative = cytotoxic” value rises from -4.4% to 0.22%.

Going from `CCC(C)(C#N)N=NC(C)(C#N)CC` (stereo not given) to `CCNc1nc(NCC)nc(SC)n1`, the “viability change, negative = cytotoxic” value rises from -1.13% to 0.122%.

Compared with `CCCC[N+](=O)[O-]`, `Nc1c(Cl)c(F)nc(OCC(=O)O)c1Cl` is higher in “viability change, negative = cytotoxic” value: -0.869% for the first, 4.82% for the second.

Compared with `O=S1(=O)OCCO1`, `Cc1cc(OC(=O)N(C)C)nn1C(=O)N(C)C` is lower in “viability change, negative = cytotoxic” value: 0.451% for the first, -2.59% for the second.

`Cc1ccc2c(c1)C1CN(C)CCC1N2` (stereo not given) gave a viability change, negative = cytotoxic of 5.33% [at 19 µM].

Compared with `Cc1ccc(S(=O)(=O)N[C@@H](CCCCN)C(=O)CCl)cc1`, `COC[C@@H](NC(C)=O)C(=O)NCc1ccccc1` is higher in “viability change, negative = cytotoxic” value: 2.37% [at 42.5 µM] for the first, 2.76% [at 42.5 µM] for the second.

First: CNC(=O)NC(O)C(Cl)(Cl)Cl (stereo not given)
Second: O=C(NC(O)C(Cl)(Cl)Cl)NC(O)C(Cl)(Cl)Cl (stereo not given)
The “viability change, negative = cytotoxic” value of the first is higher: 20% [at 42.5 µM] for the first, -1.04% [at 42.5 µM] for the second.

Compared with `N[C@@H](Cc1ccc(Oc2cc(I)c(O)c(I)c2)c(I)c1)C(=O)O`, `CC[C@@H](CO)NC(=O)[C@@H]1C=C2c3cccc4[nH]cc(c34)C[C@H]2N(C)C1` is higher in “viability change, negative = cytotoxic” value: -7.12% [at 42.5 µM] for the first, 0.766% [at 42.5 µM] for the second.

First: CCCN1CCC[C@@H]2Cc3nc(N)ncc3C[C@H]21
Second: CCC1(c2ccccc2)C(=O)N(COC)C(=O)N(COC)C1=O
The “viability change, negative = cytotoxic” value of the first is higher: 5.49% [at 42.5 µM] for the first, 2.94% [at 42.5 µM] for the second.

With `NC1(c2ccccc2)CCCCC1` the Potency was 27.1 µM (active).
In the case of `C[C@H]1CCCC(=O)CCC/C=C/c2cc(O)cc(O)c2C(=O)O1`, the Potency is reported as 23.4 µM (active).
In the case of `CCOC(=O)CC(SP(=S)(OC)OC)C(=O)OCC` (stereo not given), the Potency is reported as “inactive”.
